EPAC2 antag: blocks human EPAC2 exchange factor; Q8WZA2; EPAC2 GEF exchange of Rap1B-BODIPY-GDP, fluorescence; Potency, µM (top dose mostly 114 µM), without a hit: top-dose activity, negative = inhibition, usual class: inhibitors; 360,000 tested, 0.18% active; AID 720708; note: % is set by controls: 0 for no effect and ±100 for the full control effect; nearly all actives have a fitted effect of over 45% in size
USP1 inh: USP1/UAF1 (human) deubiquitinase inhibition. recombinant USP1/UAF1, Ub-Rhodamine cleavage fluorescence. Potency, µM (top dose mostly 57.1 µM), for the others: at the top dose activity change, negative = inhibition, actives largely listed as inhibitors. 390,000 tested, 0.23% active; note: % is set by controls: 0 for no effect and ±100 for the full control effect; nearly all actives have a fitted effect of over 60% in size
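USP1/UAF1 complex (1 nM) preincubated 15 min at room temperature with compound, then Ub-Rho substrate (150 nM final) added. Kinetic fluorescence at 480/540 nm over 6 reads at 60 s intervals; 50 mM HEPES pH 7.8, 0.5 mM EDTA, 0.1 mg/ml BSA, 1 mM TCEP, 0.01% Tween-20.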
EPAC2 agonist: activates human EPAC2 exchange factor. Q8WZA2. EPAC2 activation, biochemical qHTS; response scale: 100% = 6.5 mM cAMP response. Potency, µM (series often up to 154 µM), without a hit: top-dose activation, hits mostly activators. 360,000 tested, 0.079% active. AID 720711; note: nearly all actives have a fitted effect of over 50% in size
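EPAC2 (100 nM) mixed with Rap1B loaded with BODIPY-GDP (250 nM) plus 50 uM unlabeled GDP; compounds pinned in, 5 min RT, then read every 5 min for 30 min (ex 480, em 540 nm). Normalized to cAMP control.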
VDR inhibitor: vitamin D3 receptor (human) inhibition; Potency, µM, without a hit: max response, negative = inhibition, actives largely listed as inhibitors; P11473; AID 504847; VDR-SRC2-3 peptide fluorescence polarization, 2 h; 400,000 tested, 0.93% active; note: % is set by controls: 0 for no effect and ±100 for the full control effect
Target sequence (P11473 whole entry, looked up): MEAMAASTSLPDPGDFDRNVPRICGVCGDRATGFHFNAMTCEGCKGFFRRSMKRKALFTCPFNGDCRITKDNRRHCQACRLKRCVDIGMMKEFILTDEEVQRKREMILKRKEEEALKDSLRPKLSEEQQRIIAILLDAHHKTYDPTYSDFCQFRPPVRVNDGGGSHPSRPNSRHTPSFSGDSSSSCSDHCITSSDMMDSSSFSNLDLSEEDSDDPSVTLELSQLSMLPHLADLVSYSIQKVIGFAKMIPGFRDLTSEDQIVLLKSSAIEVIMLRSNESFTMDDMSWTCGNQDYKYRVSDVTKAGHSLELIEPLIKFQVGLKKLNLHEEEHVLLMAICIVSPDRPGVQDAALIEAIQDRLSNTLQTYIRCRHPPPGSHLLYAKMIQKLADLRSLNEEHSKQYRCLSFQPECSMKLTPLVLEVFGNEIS
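After 23 nl compound addition and a short centrifugation, plates sat for 2 hours at ambient temperature; polarization of fluorescence then indicated loss of VDR binding to peptide SRC2-3.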
EPAC1 antag: antagonists of human EPAC1. EPAC1 GEF assay, Rap1b-BODIPY-GDP exchange fluorescence. Potency, µM (titrated, usually from 115 µM), for inactives: at the top dose activity change, negative = inhibition, actives largely listed as inhibitors. 360,000 tested, 0.14% active;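 note: plate controls were vehicle for no effect and positive control for full effect; nearly all actives have a fitted effect of over 50% in size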
EPAC1 agonist: activates human EPAC1 exchange factor; EPAC1 agonist qHTS, biochemical assay; response scale: 100% = response to 6.5 mM cAMP; Potency, µM (titrated, usually from 154 µM), inactives show at the highest dose activation, usual class: activators; 360,000 tested, 0.073% active; AID 720707; note: nearly all actives have a fitted effect of over 60% in size
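Read-out is the fluorescence drop as BODIPY-GDP leaves Rap1B (480 nm excitation, 540 nm emission), recorded every 5 minutes over 30 minutes. Reactions held 100 nM EPAC1, 250 nM Rap1B–BODIPY-GDP and 50 uM GDP, with 6.5 mM cAMP setting full activation.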
VDR confirm: confirmation of human vitamin D receptor inhibitors. shares compounds with VDR inhibitor. AID 602199. VDR-coactivator inhibition assay, qHTS confirmation. Potency, µM, actives largely listed as inhibitors. 840 tested, 89% active
VDR FP: confirmation of human VDR-coactivator binding inhibitors, fluorescein label; shares compounds with VDR inhibitor; VDR-coactivator binding, fluorescein fluorescence polarization; Potency, µM (series often up to 57.1 µM), for the others: top-dose activity change, negative = inhibition, actives largely listed as inhibitors; 840 tested, 48% active; AID 602200
VDR bla: confirmation of human vitamin D receptor inhibitors in reporter cells. shares compounds with VDR inhibitor. VDR beta-lactamase reporter cells, FRET ratio; cells co-treated with VDR agonist LG190178. Potency, µM (highest dose often 46.1 µM), without a hit: at the highest dose activity change, negative = inhibition, actives largely listed as inhibitors. 840 tested, 23% active. AID 602202; note: % is set by controls: 0 for no effect and ±100 for the full control effect
VDR viability: cell toxicity, VDR inhibitor hit counter-screen; shares compounds with VDR inhibitor; cytotoxicity counter-screen, cell viability, qHTS; Potency, µM (titrated, usually from 48.3 µM), for inactives: at the top dose activity change, negative = cytotoxicity, hits mostly cytotoxic; 840 tested, 18% active;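 note: plate controls were DMSO for no effect and high-concentration cycloheximide for full effect; nearly all actives have a fitted effect of over 75% in size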
Numbers without * were called inactive; ? = inconclusive; · = not tested or not shown; [ ] = remark or other dose. A selection: hits, their analogues and other compounds. The true share with any hit is near 1.2%. Calls come from the whole dose curve; as a rule, active = well fitted curve in the direction sought with a large enough effect; inconclusive = small, poorly fitted or top-dose-only effect, or another doubt; inactive = no such curve, though single readings can be large; an effect the other way counts as inactive or inconclusive. Potency is the fitted concentration of half-maximal effect.

SMILES | EPAC2 antag | USP1 inh | EPAC2 agonist | VDR inhibitor | EPAC1 antag | EPAC1 agonist | VDR confirm | VDR FP | VDR bla | VDR viability
CCCC(=O)OCCNc1cc(Sc2nc3ccccc3[nH]2)c2nonc2c1[N+](=O)[O-] | 9% | -9% | -3% | 20µM* | -17% | 1% | 8.4* | ? | ? | 23µM*
CCN(CC)c1ccc(C=Nc2ccc(N(C)C)cc2)c(O)c1 | 14% | ? | ? | ? | 15% | 5% | 4* | 303% | -28% | -9%
NOCc1ccccc1 | · | · | · | 2% | · | · | · | · | · | ·
CC1=NNC(=O)/C1=C\c1cn(-c2ccccc2)nc1-c1ccc(F)cc1 | -16% | ? | 12% | 45µM* | -25% | 0% | 7.5* | ? | 15µM* | 7.3µM*
Cc1cccc2c1N(Cc1ccccc1OCCC(C)C)C(=O)C2=O | · | ? | · | 22µM* | · | · | 22* | 10µM* | -9% | -19%
CC1=NOC(=O)/C1=C\c1ccc(-c2ccc(Br)cc2)o1 | ? | ? | -4% | ? | ? | -15% | 3.2* | ? | 1% | -18%
CCCCCCc1cc2cc(-c3nnc(-c4cc(OC)c(OC)c(OC)c4)o3)c(=O)oc2cc1O | 58% | 66% | ? | -12% | 5% | 8% | · | · | · | ·
CCOCC | · | · | · | 1% | · | · | · | · | · | ·
Cc1ccc(CS(=O)(=O)c2ncc(Cl)c(C(=O)Nc3ccc(OC(F)F)cc3)n2)cc1 | -21% | -15% | -18% | ? | ? | -13% | · | · | · | ·
CC(C)ON([C@@H](C(=O)NO)C(C)C)S(=O)(=O)c1ccc(-c2ccccc2)cc1 | · | · | · | -15% | · | · | · | · | · | ·
CCOC(=O)c1c(NC(=O)COc2ccc(Cl)cc2C)sc2c1CCCCC2 | · | 18% | · | ? | · | · | · | · | · | ·
Cc1ccc(C(C[N+](=O)[O-])Sc2ccc(N)cc2)cc1 (stereo unspecified) | 0% | -26% | 11% | 13µM* | -8% | 3% | 7.5* | ? | ? | ?
Cc1ccccc1-c1nc2c(=O)n(C)c(=O)nc-2n(C)n1 | · | · | · | -22% | · | · | · | · | · | ·
O=C(/C=C/c1ccccc1Cl)c1cccnc1 | -5% | -3% | 10% | 45µM* | -9% | 3% | 6.7* | ? | ? | ?
COc1ccc(C(=O)/C=C/C(=O)N(CC(=O)NC2CCCCC2)Cc2ccccc2)c(O)c1 | -10% | -11% | -13% | 28µM* | 11% | -4% | 12* | ? | 13µM* | ?
O=C(CCN1CCCCCC1)c1ccccc1 | 9% | -18% | 1% | -7% | -4% | -3% | · | · | · | ·
Cc1ccc(-n2nc(C)c3c(C)c(CCC(=O)NCc4ccccc4Cl)c(C)nc32)cc1 | · | -11% | · | 11% | · | · | · | · | · | ·
Cc1ccc2nc(COc3cccc(NC(=O)COc4ccc(F)cc4)c3)cc(=O)n2c1 | · | ? | · | 5% | · | · | · | · | · | ·
CCOC(=O)c1ccc(S(=O)(=O)Nc2cc(S(=O)(=O)N3CCOCC3)ccc2O)cc1 | -9% | ? | 5% | 45µM* | 12% | 11% | 8.4* | ? | 0% | 3%
O=C(C[n+]1csc2ccccc21)c1cccc([N+](=O)[O-])c1 | · | · | · | · | · | · | ? | ? | 5% | 22%
Cc1ccc(CSC2=NS(=O)(=O)c3ccccc32)cc1 | · | · | · | 32µM* | · | · | 14* | 8.9µM* | -7% | -7%
CSc1nc(-c2cccs2)c(C#N)c(=O)[nH]1 | -23% | -8% | 7% | 9% | 6% | 4% | · | · | · | ·
CC(=Cc1ccccc1)C=C1SC(=S)N(CCCC(=O)Nc2ccc(C(=O)O)cc2)C1=O | 22% | · | 4% | · | ? | ? | · | · | · | ·
O=[N+]([O-])c1ccc2c(c1)S(=O)(=O)C=C2 | · | · | · | 13µM* | · | · | 22* | ? | 3.7µM* | 6µM*
Cc1ccccc1/C=C/C(=O)c1ccc([N+](=O)[O-])o1 | 3% | -18% | -6% | 7.9µM* | -5% | -8% | 6* | 3.2µM* | 8.2µM* | 21µM*
SMILES | EPAC2 antag | USP1 inh | EPAC2 agonist | VDR inhibitor | EPAC1 antag | EPAC1 agonist | VDR confirm | VDR FP | VDR bla | VDR viability
O=[S@]1Oc2ccccc2-c2ccccc21 | 5% | -17% | 9% | 6.3µM* | 5% | 4% | 4.7* | ? | -10% | 31%
Fc1cccc(Cl)c1CNc1ccc(N2CCCC2)cc1 | -15% | -24% | 2% | 50µM* | -4% | 7% | 12* | 13µM* | -16% | ?
NCC(=O)N[C@@H](CCCN=C(N)N)C(=O)NCC(=O)N[C@@H](CC(=O)O)C(=O)N[C@@H](CO)C(=O)O | · | · | · | 6% | · | · | · | · | · | ·
CCOc1cc(/C=C2\N=C(C)OC2=O)cc(Br)c1OCC(=O)OC | -3% | -14% | 13% | 20µM* | 3% | 9% | 11* | ? | 8% | 6%
CCS(=O)(=O)c1oc(-c2ccc(F)cc2)nc1S(=O)(=O)c1ccccc1 | · | ? | · | 20µM* | · | · | 4.5* | 4µM* | 5.8µM* | 9.5µM*
O=C(/C=C/c1ccc(OCc2ccccc2)c(OCc2ccccc2)c1)c1cccnc1 | -12% | -19% | 6% | ? | -11% | 16% | 7.1* | 4µM* | -14% | -5%
CC(C)ON(C(C(=O)NO)C(C)C)S(=O)(=O)c1ccc(-c2ccccc2)cc1 (stereo unspecified) | · | · | · | -4% | · | · | · | · | · | ·
COC(=O)[C@H]1O[C@@H](c2cc(OC)c(C)c(OC)c2OCc2ccccc2)[C@H](C)[C@@H]2O[C@]12C | · | · | · | 0% | · | · | · | · | · | ·
O=C(NCc1ccc2c(c1)OCO2)c1nc(S(=O)(=O)Cc2ccccc2F)ncc1Cl | -15% | -28% | 7% | -11% | -18% | -5% | · | · | · | ·
CCOC(=O)NNc1ccccc1 | -5% | -11% | 1% | -24% | -1% | 0% | · | · | · | ·
COC(=O)c1ccccc1NC(=O)CSc1nc2sc3c(c2c(=O)[nH]1)CCCC3 | · | 14% | · | 14µM* | · | · | ? | 4µM* | 3% | 4%

Source: PubChem
